# According to PubChem BioAssay:
# Active and inactive are the calls of the source. Unless noted, the rule behind the calls is not given here.
# Key:
# [1] = compound effects on lung adenocarcinoma cell viability – A549, calcein-AM fluorescence, 48 h, basal, profiling panel (AID 1162); conditions: higher = more signal; note: test concentration not given here
# [2] = compound effects on differentiated 3T3-L1 adipocyte viability – cell-based, 3T3-L1 adipocytes, calcein-AM fluorescence, 48 h, basal, profiling panel (AID 1163); conditions: 3T3-L1 adipocytes viability, higher = more signal; note: test concentration not given here
# [3] = compound effects on hepatocellular carcinoma cell viability – HepG2, calcein-AM fluorescence, 48 h, basal, profiling panel (AID 1164); conditions: higher = more signal; note: test concentration not given here
# [4] = compound effects on multiple myeloma cell viability – MM1S, calcein-AM fluorescence, 48 h, basal, profiling panel (AID 1165); conditions: higher = more signal; note: test concentration not given here
# [5] = calcein-AM signal in unstimulated myeloma cells – cell-based, calcein-AM fluorescence, 48 h, PK04 Diversity Set, profiling panel (AID 1166); conditions: RPMI8226 myeloma viability, higher = more signal;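 note: cells grown under basal conditions without added stimulus; test concentration not given here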
# [6] = JC-1 mitochondrial signal, unstimulated HepG2 cells – cell-based, JC-1 fluorescence, 24 h, 100 nL compound, profiling panel (AID 1167); conditions: HepG2 mitochondrial potential, higher = more signal; note: test concentration not given here
# [7] = JC-1 mitochondrial signal, unstimulated adipocytes – cell-based, JC-1 fluorescence, 3T3-L1 adipocytes, 24 h, 100 nL compound, profiling panel (AID 1168); conditions: JC-1 mitochondrial fluorescence, higher = more signal, called active from +8 up or from −8 down; note: test concentration not given here
# [8] = JC-1 mitochondrial signal, unstimulated myeloma cells – cell-based, JC-1 fluorescence, RPMI8226, 24 h, 100 nL compound, profiling panel (AID 1169); conditions: JC-1 mitochondrial potential fluorescence, higher = more signal; note: test concentration not given here
# [9] = JC-1 mitochondrial signal, unstimulated MM1S myeloma – cell-based, JC-1 fluorescence, 24 h, 100 nL compound, profiling panel (AID 1170); conditions: MM1S mitochondrial potential, higher = more signal; note: test concentration not given here
# [10] = resazurin metabolic signal in A549 cells – cell-based, resazurin fluorescence, 24 h, PK04 Diversity Set, profiling panel (AID 1171); conditions: A549 viability, higher = more signal, called active from +8 up or from −8 down; note: test concentration not given here
# [11] = resazurin metabolic signal in HepG2 cells – cell-based, resazurin fluorescence, 24 h, PK04 Diversity Set, profiling panel (AID 1172); conditions: HepG2 viability, higher = more signal; note: test concentration not given here
# [12] = budding yeast growth changes without added modifier – OD600, strain BY4716, 24 h, basal condition, primary screen (AID 1173); conditions: S. cerevisiae BY4716 growth, OD600, 24 h; higher = more signal, called active from +8 up or from −8 down
# [13] = viability profiling in MM1S myeloma cells – cell-based, resazurin fluorescence, basal, 24 h, PK04 Diversity Set, profiling panel (AID 1174); conditions: higher = more signal, called active from +8 up or from −8 down; note: test concentration not given here
# [14] = molecular target: Dihydroorotate dehydrogenase (quinone), mitochondrial (Plasmodium falciparum (isolate 3D7)) (UniProt Q08210); experiment: inhibition of P. falciparum DHODH – biochemical, C-terminal His tag, absorbance 600 nm, primary screen (AID 1175); conditions: PfDHODH enzyme, DCIP absorbance 600 nm; higher = more signal, called active from +8 up or from −8 down;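 note: recombinant parasite enzyme with a five histidine tag at its C terminus; test concentration not given here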
# Dihydroorotate dehydrogenase (quinone), mitochondrial (Plasmodium falciparum (isolate 3D7)), sequence (Q08210 whole entry, looked up): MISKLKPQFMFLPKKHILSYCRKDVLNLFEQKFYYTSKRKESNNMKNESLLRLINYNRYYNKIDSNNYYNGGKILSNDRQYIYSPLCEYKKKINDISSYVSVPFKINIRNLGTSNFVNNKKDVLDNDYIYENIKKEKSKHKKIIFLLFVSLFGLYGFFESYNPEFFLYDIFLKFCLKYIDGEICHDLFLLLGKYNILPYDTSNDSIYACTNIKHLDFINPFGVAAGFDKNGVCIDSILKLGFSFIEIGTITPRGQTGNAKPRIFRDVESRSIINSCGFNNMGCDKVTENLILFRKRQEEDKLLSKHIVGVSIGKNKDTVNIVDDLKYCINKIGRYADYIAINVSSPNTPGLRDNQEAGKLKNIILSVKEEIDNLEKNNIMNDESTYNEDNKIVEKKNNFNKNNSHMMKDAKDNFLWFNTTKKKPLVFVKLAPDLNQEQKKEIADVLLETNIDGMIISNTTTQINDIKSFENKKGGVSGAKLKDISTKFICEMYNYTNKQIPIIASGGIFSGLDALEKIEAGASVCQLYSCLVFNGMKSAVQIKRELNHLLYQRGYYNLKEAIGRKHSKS
# [15] = inhibition of PAO1 biofilm formation – strain PAO1, LB-PBS medium, absorbance 600 nm, primary screen (AID 1176); note: test concentration not given here; conditions: P. aeruginosa PAO1 growth/biofilm, A600, 12 h; higher = more signal
# [16] = growth modulation of vineyard yeast isolate – strain RM11-1a, OD600, basal, 24 h, primary screen (AID 1177);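 note: cultures grown under basal conditions with no added stressor; test concentration not given here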; conditions: S. cerevisiae RM11-1a growth, OD600, 24 h; higher = more signal, called active from +8 up or from −8 down
# [17] = growth of efflux-deficient E. coli DRC39 – strain DRC39, OD650, 24 h, E. coli filamentation inducers, primary screen (AID 1178);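 note: growth measured as culture turbidity by optical density at 650 nm; test concentration not given here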; conditions: E. coli DRC39 acrAB, higher = more signal, called active from +8 up or from −8 down
# [18] = growth of efflux-deficient E. coli DRC39 – strain DRC39, OD650, 48 h, E. coli filamentation inducers, primary screen (AID 1179);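 note: screen aims at cell division blockers that make cells filament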; conditions: E. coli DRC39 delta-acrAB growth, higher = more signal, called active from +8 up or from −8 down
# [19] = viability profiling in RPMI8226 myeloma cells – cell-based, resazurin fluorescence, basal, 24 h, PK04 Diversity Set, profiling panel (AID 1180); conditions: higher = more signal;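 note: RPMI8826 multiple myeloma cell line at 5000 cells per well; test concentration not given here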
# [20] = molecular target: E3 ubiquitin-protein ligase XIAP (Homo sapiens) (UniProt P98170); experiment: small molecules binding XIAP protein – biophysical, small-molecule microarray, fluorescence 635 nm, primary screen (AID 1181); conditions: higher = more signal;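 note: score merges 667 nm emission and signal to noise over triplicate slides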
# E3 ubiquitin-protein ligase XIAP (Homo sapiens), sequence (P98170 whole entry, looked up): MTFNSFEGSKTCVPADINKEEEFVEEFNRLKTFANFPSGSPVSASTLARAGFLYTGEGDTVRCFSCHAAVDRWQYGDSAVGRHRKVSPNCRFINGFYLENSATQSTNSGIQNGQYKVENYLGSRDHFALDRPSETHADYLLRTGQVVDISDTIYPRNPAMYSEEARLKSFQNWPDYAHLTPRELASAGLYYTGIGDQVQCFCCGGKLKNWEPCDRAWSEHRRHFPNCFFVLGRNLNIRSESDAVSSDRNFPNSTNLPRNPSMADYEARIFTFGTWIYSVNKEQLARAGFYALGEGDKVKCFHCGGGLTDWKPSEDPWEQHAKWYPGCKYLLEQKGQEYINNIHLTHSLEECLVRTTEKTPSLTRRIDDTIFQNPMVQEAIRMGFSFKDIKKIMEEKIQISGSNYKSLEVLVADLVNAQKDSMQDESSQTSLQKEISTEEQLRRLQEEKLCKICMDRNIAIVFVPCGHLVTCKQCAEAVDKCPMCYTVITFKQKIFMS
Structure (SMILES),z-score [1],z-score [2],z-score [3],z-score [4],z-score [5],z-score [6],z-score [7],z-score [8],z-score [9],z-score [10],z-score [11],z-score [12],z-score [13],composite z-score [14],z-score [15],z-score [16],z-score [17],z-score [18],z-score [19],composite z-score [20]
COc1ccc([Si](C)(C)[C@H]2[C@H](CC(=O)N3Cc4ccccc4C[C@H]3CO)O[C@@]3(C(=O)N(Cc4ccc(N5CCOC5=O)cc4)c4ccccc43)[C@@H]2C)cc1,-0.135,1.35,-0.919,-2.92,-4.23,-0.0556,0.19 (inactive),-1.04,-1.94,-0.0717 (inactive),-0.418,-0.895 (inactive),-3.41 (inactive),-1.03 (inactive),0.732 (inactive),0.543 (inactive),0.166 (inactive),-0.207 (inactive),-2.27,-0.105
CC1CC/C=C\[C@H]2OC34C=CCN(Cc5ccccc5)C(=O)[C@H]3N(C(CO)C(C)C)C(=O)[C@@H]4C2C(=O)O1 (stereo not given in full),0.743,0.493,0.539,0.947,0.847,-0.213,0.000812 (inactive),-0.795,-0.0133,0.0401 (inactive),0.145,0.325 (inactive),0.325 (inactive),-0.841 (inactive),0.205 (inactive),0.558 (inactive),0.426 (inactive),0.523 (inactive),0.775,-0.211
C=C(COC)/C(=C/C[C@H](OC(=O)c1ccncc1)c1ccccc1OCCO)c1cc(C(=O)OC)ccc1OC,-0.0954,0.0589,-0.0472,-3.34,-1.58,1.94,-0.658 (inactive),-0.596,-0.159,0.315 (inactive),-0.418,-0.0515 (inactive),-2.16 (inactive),-2.32 (inactive),0.367 (inactive),-0.567 (inactive),-1.31 (inactive),-1.21 (inactive),-1.58,-0.157
O=C(O)[C@@H]1[C@@H]2C(=O)N(c3ccccc3)C(=O)[C@@H]2C[C@@H]1Sc1ccccc1,-0.653,-0.832,-1.32,-0.939,-0.616,-0.829,-0.867 (inactive),0.718,-0.773,0.0964 (inactive),-0.303,0.308 (inactive),-0.832 (inactive),1.2 (inactive),0.546 (inactive),1.48 (inactive),-0.719 (inactive),-1.3 (inactive),-1.09,-0.0907
C[N+](C)(C)CCCC[C@@H]1NC(=O)[C@@H]2C[C@H](C(=O)NCCCCCCN)[C@H](c3cccc(OCCO)c3)N2C1=O,-0.148,1,0.649,0.651,-0.013,0.746,-0.17 (inactive),-0.711,0.246,-0.518 (inactive),-0.418,-0.22 (inactive),-0.0181 (inactive),0.441 (inactive),-0.117 (inactive),-0.0966 (inactive),0.342 (inactive),0.743 (inactive),-1.3,0.215
COCCOC(=O)N1C(=O)[C@@]2(c3cc(C#CCC(C(=O)OC)C(=O)OC)ccc31)[C@H](c1ccc(OCCO)cc1)N1[C@H](c3ccccc3)[C@H](c3ccccc3)OC(=O)[C@H]1[C@@H]2C(=O)N1CCc2cc(OC)c(OC)cc2C1,1.05,-0.0617,0.0859,-1.04,-0.467,0.363,1.37 (inactive),-0.262,-1.21,0.0243 (inactive),0.125,2.56 (inactive),0.26 (inactive),-0.523 (inactive),2.25 (inactive),3.32 (inactive),0.301 (inactive),0.294 (inactive),0.504,0.112
COc1cc(NN2C(C(O)c3ccco3)C=CC3C(=O)N(C)C(=O)C32)cc(OC)c1OC (stereo not given),-1.2,-0.615,-0.827,0.032,0.134,-1.01,-0.892 (inactive),-0.573,0.314,-1.41 (inactive),-1.41,0.753 (inactive),-1.76 (inactive),-0.139 (inactive),0.711 (inactive),0.322 (inactive),-1.02 (inactive),-0.941 (inactive),-1.98,0.391
COc1ccc([Si](C)(C)[C@@H]2[C@@H](CC(=O)N3CCC[C@H]3CO)O[C@]3(C(=O)N(Cc4cccc(N5C(=O)COc6ccccc65)c4)c4ccccc43)[C@H]2C)cc1,-0.97,0.441,-4.31,-2.96,-3.83,-1.81,-1.01 (inactive),-0.975,-2,-2.13 (inactive),-1.58,0.107 (inactive),-3.43 (inactive),-1.54 (inactive),0.425 (inactive),0.0195 (inactive),0.719 (inactive),0.374 (inactive),-5.39,-0.102
CCOC(=O)C[C@H]1[C@H](OC(=O)c2ccc(-c3ccccc3)cc2)[C@@H](NC(=O)CC(C)C)c2cc(OCCCO)ccc2N1C(=O)c1ccc2ccccc2n1,1.37,0.556,0.627,0.139,0.0627,1.66,1.47 (inactive),-0.233,-0.411,0.713 (inactive),1,-0.677 (inactive),0.722 (inactive),-1.31 (inactive),-0.382 (inactive),-0.248 (inactive),0.102 (inactive),0.327 (inactive),0.517,-0.134
